Activity calls are given as the source filed them. Rule for the calls: active = hit-call score of the fitted dose curve at least 0.9, where 1 is the maximum; inactive = score below 0.9.
How the values were obtained:
[1] = ATG_GLI_CIS: Attagene CIS-FACTORIAL HepG2 Assay for human Zinc Finger Protein GLI1 (AID 2282945); details: HepG2, Attagene cis-factorial reporter mRNA, GLI element; actives raise or lower the signal
Procedure, shortened: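 Transiently transfected HepG2 cells report endogenous transcription factor activity via cis-element-driven reporter units. After 24 h compound exposure, reporter mRNA was measured by RT-PCR with capillary electrophoresis; bidirectional fitting against DMSO baseline.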

[2] = ATG_ISRE_CIS: Attagene CIS-FACTORIAL HepG2 Assay for human Interferon Regulatory Factor 1 (IRF1) binding to an Interferon-Stimulated Response Element (ISRE) (AID 2282948); details: HepG2 ISRE cis-reporter (Attagene), mRNA transcription readout; actives raise or lower the signal
Procedure, shortened: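 Quantitation relies on labelled RT-PCR fragments separated by capillary electrophoresis. Human HepG2 cells bearing cis-promoter reporter constructs were treated 24 h; DMSO served as baseline for bidirectional fitting.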

[3] = ATG_M_32_CIS: Attagene CIS-FACTORIAL HepG2 Assay for M32 Transcription Factor (Internal Marker) (AID 2282949); details: HepG2 Attagene cis-factorial M32 reporter, mRNA; actives raise or lower the signal;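 note: background control marker of the multiplexed CIS panel rather than a real target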
Procedure, shortened: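 Fluorescent capillary electrophoresis peaks of HpaI-digested, FAM-labelled RT-PCR reporter products give the signal. Source: transiently transfected human liver HepG2 cells, 24 h after chemical dosing; bidirectional fitting against DMSO.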

[4] = ATG_M_06_CIS: Attagene CIS-FACTORIAL HepG2 Assay for M06 Transcription Factor (Internal Marker) (AID 2282950); details: HepG2 Attagene CIS-FACTORIAL M06 internal marker reporter; actives raise or lower the signal
Procedure, shortened: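 HepG2 liver cells, 24 h exposure. Reporter transcripts from transfected cis-element constructs quantified by RT-PCR/capillary electrophoresis fluorescence. Bidirectional curve fit against DMSO.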

[5] = target: Hypoxia-inducible factor 1-alpha (Homo sapiens) (UniProt Q16665); test: ATG_HIF1a_CIS: Attagene CIS-FACTORIAL HepG2 Assay for human Hypoxia Inducible Factor 1 (HIF1A) (AID 2282951); details: HepG2 Attagene cis-factorial HIF1a reporter transcription; actives raise or lower the signal
Hypoxia-inducible factor 1-alpha (Homo sapiens), sequence (Q16665 whole entry, looked up): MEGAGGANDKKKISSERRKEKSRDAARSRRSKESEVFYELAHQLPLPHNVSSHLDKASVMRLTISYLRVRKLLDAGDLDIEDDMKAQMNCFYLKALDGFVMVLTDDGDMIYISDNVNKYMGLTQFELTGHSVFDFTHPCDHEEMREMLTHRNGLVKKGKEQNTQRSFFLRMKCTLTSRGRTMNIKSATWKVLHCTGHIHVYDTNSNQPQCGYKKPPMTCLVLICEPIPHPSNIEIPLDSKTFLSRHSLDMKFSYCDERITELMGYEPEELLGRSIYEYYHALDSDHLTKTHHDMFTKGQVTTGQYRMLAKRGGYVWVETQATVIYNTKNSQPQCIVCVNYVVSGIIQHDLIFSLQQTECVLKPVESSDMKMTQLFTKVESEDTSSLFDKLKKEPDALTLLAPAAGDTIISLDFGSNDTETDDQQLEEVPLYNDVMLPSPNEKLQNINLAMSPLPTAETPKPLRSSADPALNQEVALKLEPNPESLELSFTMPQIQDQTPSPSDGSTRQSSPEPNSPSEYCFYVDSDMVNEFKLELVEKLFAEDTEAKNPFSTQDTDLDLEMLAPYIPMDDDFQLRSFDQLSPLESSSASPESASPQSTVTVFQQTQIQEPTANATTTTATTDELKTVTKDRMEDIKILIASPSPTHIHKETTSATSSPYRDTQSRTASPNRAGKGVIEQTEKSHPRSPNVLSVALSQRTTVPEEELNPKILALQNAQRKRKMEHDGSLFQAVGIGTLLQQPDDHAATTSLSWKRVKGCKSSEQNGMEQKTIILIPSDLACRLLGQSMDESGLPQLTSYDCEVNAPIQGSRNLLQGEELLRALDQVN
Procedure, shortened: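 In this multiplexed cell assay, HepG2 cells bearing transfected cis reporters are dosed for 24 h and reporter mRNA is read by RT-PCR plus capillary electrophoresis; signal increases and decreases are both scored against DMSO.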

[6] = target: Hepatocyte nuclear factor 6 (Homo sapiens) (UniProt Q9UBC0); test: ATG_HNF6_CIS: Attagene CIS-FACTORIAL HepG2 Assay for human Hepatocyte Nuclear Factor 6 (HNF6) (AID 2282952); details: HepG2 Attagene cis-factorial HNF6 reporter transcription; actives raise or lower the signal
Hepatocyte nuclear factor 6 (Homo sapiens), sequence (Q9UBC0 whole entry, looked up): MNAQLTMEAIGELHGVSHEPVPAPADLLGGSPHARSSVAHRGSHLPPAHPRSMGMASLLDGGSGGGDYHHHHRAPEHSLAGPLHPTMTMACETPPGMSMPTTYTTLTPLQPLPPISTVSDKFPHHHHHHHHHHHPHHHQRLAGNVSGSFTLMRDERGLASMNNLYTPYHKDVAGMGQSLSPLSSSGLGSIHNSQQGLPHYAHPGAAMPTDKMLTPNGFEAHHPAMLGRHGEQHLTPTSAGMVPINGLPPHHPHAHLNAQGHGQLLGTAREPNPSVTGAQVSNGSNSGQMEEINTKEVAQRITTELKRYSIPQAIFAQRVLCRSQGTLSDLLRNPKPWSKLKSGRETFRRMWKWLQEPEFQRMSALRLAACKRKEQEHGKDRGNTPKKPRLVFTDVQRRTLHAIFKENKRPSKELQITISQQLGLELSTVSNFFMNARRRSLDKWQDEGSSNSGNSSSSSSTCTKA
Procedure, shortened: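 HepG2, transient MRTU transfection (cis promoters); 24 h chemical exposure; total RNA → oligo(dT) RT → PCR → 6-FAM labelling → HpaI cut → CE; bidirectional fit vs DMSO.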

[7] = target: Heat shock factor protein 1 (Homo sapiens) (UniProt Q00613); test: ATG_HSE_CIS: Attagene CIS-FACTORIAL HepG2 Assay for human Heat Shock Transcription Factor 1 (HSE) (AID 2282953); details: HepG2 HSE cis-reporter, Attagene RNA transcription; actives raise or lower the signal
Heat shock factor protein 1 (Homo sapiens), sequence (Q00613 whole entry, looked up, the tested form may be a part): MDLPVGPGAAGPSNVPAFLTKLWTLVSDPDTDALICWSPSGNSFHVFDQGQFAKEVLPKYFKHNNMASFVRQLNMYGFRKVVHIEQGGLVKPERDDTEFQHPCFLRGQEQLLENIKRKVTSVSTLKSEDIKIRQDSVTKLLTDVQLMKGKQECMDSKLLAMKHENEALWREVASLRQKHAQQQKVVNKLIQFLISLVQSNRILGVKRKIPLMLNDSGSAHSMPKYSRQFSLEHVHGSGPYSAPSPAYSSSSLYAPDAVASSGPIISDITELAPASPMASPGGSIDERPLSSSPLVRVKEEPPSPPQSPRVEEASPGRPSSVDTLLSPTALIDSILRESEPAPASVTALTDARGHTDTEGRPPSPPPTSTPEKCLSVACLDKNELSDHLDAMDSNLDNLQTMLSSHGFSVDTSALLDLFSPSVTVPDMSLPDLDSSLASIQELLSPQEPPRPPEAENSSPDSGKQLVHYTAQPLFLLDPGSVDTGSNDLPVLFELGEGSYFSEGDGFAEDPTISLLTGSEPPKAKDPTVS
Procedure, shortened: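 Endogenous transcription factor activity captured via cis-promoter reporter units transfected into HepG2; treatment lasted 24 h. Fluorescence intensity of reporter fragments analysed with bidirectional curve fitting, DMSO baseline.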

[8] = ATG_MRE_CIS: Attagene CIS-FACTORIAL HepG2 Assay for human Metal Responsive Element (MRE) (AID 2282954); details: HepG2 MRE cis-reporter transcription, Attagene multiplex; actives raise or lower the signal
Procedure, shortened: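 HepG2 cells transiently transfected with cis-element-driven reporter units; mRNA measured 24 h after dosing. Reporter transcripts quantified by RT-PCR, FAM labelling, HpaI digestion and capillary electrophoresis; bidirectional fit versus DMSO.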

[9] = ATG_PBREM_CIS: Attagene CIS-FACTORIAL HepG2 Assay for human Phenobarbital-responsive Enhancer Module (PBREM) (AID 2282955); details: HepG2 PBREM cis-reporter, Attagene multiplexed transcription; actives raise or lower the signal
Procedure, shortened: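 After a 24 h incubation with test chemical, transfected HepG2 cells yield total RNA; reporter-specific RT-PCR products are fluorescently labelled, HpaI-digested and resolved by capillary electrophoresis against ROX size standards.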

[10] = target: Paired box protein Pax-6 (Homo sapiens) (UniProt P26367); test: ATG_Pax6_CIS: Attagene CIS-FACTORIAL HepG2 Assay for human Paired Box 6 (PAX6) (AID 2282956); details: HepG2 CIS-FACTORIAL PAX6 reporter transcription, RNA readout; actives raise or lower the signal
Paired box protein Pax-6 (Homo sapiens), sequence (P26367 whole entry, looked up): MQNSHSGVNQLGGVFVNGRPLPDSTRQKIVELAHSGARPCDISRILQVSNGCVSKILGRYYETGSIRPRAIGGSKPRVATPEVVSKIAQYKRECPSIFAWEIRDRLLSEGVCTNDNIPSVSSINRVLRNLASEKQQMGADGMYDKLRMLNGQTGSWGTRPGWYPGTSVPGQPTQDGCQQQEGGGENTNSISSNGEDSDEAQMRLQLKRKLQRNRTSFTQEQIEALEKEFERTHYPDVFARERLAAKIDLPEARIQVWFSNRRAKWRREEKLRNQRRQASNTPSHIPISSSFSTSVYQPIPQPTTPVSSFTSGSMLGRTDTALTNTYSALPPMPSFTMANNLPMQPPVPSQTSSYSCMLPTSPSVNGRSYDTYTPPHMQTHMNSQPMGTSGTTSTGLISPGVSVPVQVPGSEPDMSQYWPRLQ
Procedure, shortened: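 After twenty-four hours of chemical exposure, transfected HepG2 cells are harvested for RNA. Cis-promoter reporter transcripts are amplified, fluorescently labelled and sized by capillary electrophoresis, with gain and loss of signal scored against DMSO.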

[11] = ATG_PXRE_CIS: Attagene CIS-FACTORIAL HepG2 Assay for human Pregnane X Receptor Element (PXRE) (AID 2282957); details: HepG2 Attagene CIS-FACTORIAL PXRE reporter, mRNA; actives raise or lower the signal
Procedure, shortened: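 Transfect HepG2 with MRTUs (cis promoter elements); dose chemical, incubate 24 h; isolate RNA, RT with oligo(dT), PCR, 6-FAM label, HpaI cut, CE. Gain/loss fit vs DMSO.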

[12] = ATG_PPRE_CIS: Attagene CIS-FACTORIAL HepG2 Assay for human Peroxisome Proliferator-activated Response Element (PPRE) (AID 2282958); details: HepG2 PPRE cis-element reporter, Attagene transcription factor profiling; actives raise or lower the signal
Procedure, shortened: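 Multiplexed reporter transcription units under cis-regulatory promoters were transfected into HepG2 cells to capture endogenous factor activity. A 24 h incubation preceded RNA isolation and fluorescent RT-PCR fragment analysis.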

[13] = ATG_RORE_CIS: Attagene CIS-FACTORIAL HepG2 Assay for human RAR-related Orphan Receptor Element (RORE) (AID 2282959); details: HepG2 Attagene cis-factorial RORE reporter, mRNA; actives raise or lower the signal
Procedure, shortened: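 Fluorescence intensity of reporter-specific cDNA fragments, separated by capillary electrophoresis, gives the signal. Source: HepG2 liver cells transiently transfected with cis-element reporters and exposed 24 h; DMSO-normalized bidirectional fit.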

[14] = ATG_Sox_CIS: Attagene CIS-FACTORIAL HepG2 Assay for human SRY-box transcription factor (SOX) (AID 2282960); details: HepG2 Attagene cis-factorial SOX reporter, mRNA; actives raise or lower the signal
Procedure, shortened: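 After 24 h of chemical treatment, transfected HepG2 reporter cells are lysed for total RNA. Transcript levels come from RT-PCR with labelled primer extension and capillary electrophoresis, analysed bidirectionally versus DMSO.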

[15] = target: Transcription factor Sp1 (Homo sapiens) (UniProt P08047); test: ATG_Sp1_CIS: Attagene CIS-FACTORIAL HepG2 Assay for human Specificity Protein 1 (Sp1) (AID 2282961); details: HepG2 Sp1 cis-reporter transcription, actives raise or lower the signal
Transcription factor Sp1 (Homo sapiens), sequence (P08047 whole entry, looked up): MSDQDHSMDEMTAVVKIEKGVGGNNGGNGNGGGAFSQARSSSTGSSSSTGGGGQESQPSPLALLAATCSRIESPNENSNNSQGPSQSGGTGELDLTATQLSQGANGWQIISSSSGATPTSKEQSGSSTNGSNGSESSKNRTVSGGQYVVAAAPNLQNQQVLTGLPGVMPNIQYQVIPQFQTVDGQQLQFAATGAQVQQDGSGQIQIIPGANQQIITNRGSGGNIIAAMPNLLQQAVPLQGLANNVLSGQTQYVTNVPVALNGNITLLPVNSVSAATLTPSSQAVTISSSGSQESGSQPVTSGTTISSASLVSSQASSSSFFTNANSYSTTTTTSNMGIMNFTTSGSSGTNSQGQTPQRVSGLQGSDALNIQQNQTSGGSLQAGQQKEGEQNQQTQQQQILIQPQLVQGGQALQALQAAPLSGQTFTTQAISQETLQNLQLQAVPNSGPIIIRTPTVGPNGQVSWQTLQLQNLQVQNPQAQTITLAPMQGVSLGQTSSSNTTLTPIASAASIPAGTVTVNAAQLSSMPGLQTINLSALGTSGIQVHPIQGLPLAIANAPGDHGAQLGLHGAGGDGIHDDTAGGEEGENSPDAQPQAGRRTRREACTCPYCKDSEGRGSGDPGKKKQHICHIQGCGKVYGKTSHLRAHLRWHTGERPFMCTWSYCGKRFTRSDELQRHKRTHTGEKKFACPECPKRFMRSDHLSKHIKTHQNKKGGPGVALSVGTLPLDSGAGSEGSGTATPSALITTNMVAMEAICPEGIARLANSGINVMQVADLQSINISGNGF
Procedure, shortened: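 Sp1-driven reporter mRNA, read as capillary electrophoresis fluorescence after RT-PCR, in transiently transfected HepG2 cells dosed for 24 h; signal change in either direction relative to DMSO.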

[16] = ATG_SREBP_CIS: Attagene CIS-FACTORIAL HepG2 Assay for human Sterol Regulatory Element Binding (SREBP) (AID 2282962); details: HepG2 Attagene cis-factorial SREBP reporter, mRNA; actives raise or lower the signal
Procedure, shortened: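 Twenty-four hours after chemical dosing of transfected HepG2 cultures, reporter RNA was converted to cDNA, amplified, end-labelled with 6-FAM and resolved by capillary electrophoresis. Responses were fitted relative to DMSO.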

[17] = ATG_TA_CIS: Attagene CIS-FACTORIAL HepG2 Assay for human TA Basal Promoter (AID 2282964); details: HepG2 Attagene CIS-factorial TA basal promoter reporter; actives raise or lower the signal
Procedure, shortened: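 Fluorescence from labelled RT-PCR reporter fragments, separated by capillary electrophoresis, gives the signal. Cells: HepG2 transiently carrying multiple reporter units, 24 h chemical dosing. Gain or loss relative to DMSO.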

[18] = ATG_GRE_CIS: Attagene CIS-FACTORIAL HepG2 Assay for human Glucocorticoid Response Elements (GRE) (AID 2282947); details: HepG2 GRE cis-reporter, Attagene multiplex mRNA; actives raise or lower the signal
Procedure, shortened: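 Transiently transfected HepG2 cells carrying GRE cis-reporter units (endogenous TF activity) dosed 24 h; reporter mRNA quantified by RT-PCR, 6-FAM labelling, HpaI digestion and capillary electrophoresis. Bidirectional fit versus DMSO baseline.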

[19] = target: Signal transducer and activator of transcription 3 (Homo sapiens) (UniProt P40763); test: ATG_STAT3_CIS: Attagene CIS-FACTORIAL HepG2 Assay for human Signal Transducer and Activator of Transcription 3 (STAT3) (AID 2282963); details: HepG2, Attagene cis-factorial STAT3 reporter transcription; actives raise or lower the signal
Signal transducer and activator of transcription 3 (Homo sapiens), sequence (P40763 whole entry, looked up): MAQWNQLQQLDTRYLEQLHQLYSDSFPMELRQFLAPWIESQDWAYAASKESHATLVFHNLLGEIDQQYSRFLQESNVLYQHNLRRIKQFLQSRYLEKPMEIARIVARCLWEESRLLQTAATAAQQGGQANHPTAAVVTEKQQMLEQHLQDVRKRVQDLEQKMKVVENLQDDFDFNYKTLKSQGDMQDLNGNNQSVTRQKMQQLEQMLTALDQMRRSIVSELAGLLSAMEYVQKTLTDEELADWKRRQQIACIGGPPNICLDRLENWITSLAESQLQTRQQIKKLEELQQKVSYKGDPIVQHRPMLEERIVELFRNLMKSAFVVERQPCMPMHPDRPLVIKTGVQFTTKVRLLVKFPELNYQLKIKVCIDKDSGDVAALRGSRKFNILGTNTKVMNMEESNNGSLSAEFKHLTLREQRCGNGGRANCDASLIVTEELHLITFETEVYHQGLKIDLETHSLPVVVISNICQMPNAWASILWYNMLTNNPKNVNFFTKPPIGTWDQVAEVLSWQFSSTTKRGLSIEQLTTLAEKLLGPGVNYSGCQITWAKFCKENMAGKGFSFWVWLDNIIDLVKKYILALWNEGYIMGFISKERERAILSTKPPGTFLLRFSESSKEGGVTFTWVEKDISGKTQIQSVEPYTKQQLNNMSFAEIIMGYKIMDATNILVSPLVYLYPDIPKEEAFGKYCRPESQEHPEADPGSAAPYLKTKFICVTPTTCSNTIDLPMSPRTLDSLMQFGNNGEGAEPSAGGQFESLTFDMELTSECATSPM
Procedure, shortened: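 HepG2 cells transiently transfected with multiple cis-element-driven reporter units report endogenous transcription factor activity. After 24 h compound exposure, reporter mRNA is measured by RT-PCR, 6-FAM labelling, HpaI digestion and capillary electrophoresis. Fitted bidirectionally versus DMSO.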

Structure (SMILES) | outcome [1] | outcome [2] | outcome [3] | outcome [4] | outcome [5] | outcome [6] | outcome [7] | outcome [8] | outcome [9] | outcome [10] | outcome [11] | outcome [12] | outcome [13] | outcome [14] | outcome [15] | outcome [16] | outcome [17] | outcome [18] | outcome [19] | AC50 [12]
CNC(=O)CSP(=S)(OC)OC | inactive | inactive | inactive | inactive | inactive | inactive | inactive | inactive | inactive | inactive | inactive | inactive | inactive | inactive | inactive | inactive | inactive | – | – | –
CNC(=O)Oc1ccccc1OC(C)C | inactive | inactive | inactive | inactive | inactive | inactive | inactive | inactive | inactive | inactive | inactive | inactive | – | inactive | inactive | inactive | inactive | inactive | inactive | –
O=C(NC(=O)c1c(F)cccc1F)Nc1ccc(OC(F)(F)C(F)OC(F)(F)F)c(Cl)c1 (stereo unspecified) | inactive | inactive | inactive | inactive | inactive | inactive | inactive | inactive | – | inactive | inactive | – | – | inactive | inactive | inactive | inactive | inactive | – | 20.9 µM (active)
